In PubChem BioAssay (NCI):
This is part of a sample that, as a whole, favours compounds with a hit. Of some 83,000 tested, about 20% had one in any assay.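 Percent growth is the endpoint: 0 to 100 indicates growth inhibition (40 means 60% inhibition), 0 means no net growth, and negative values indicate cell death.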 Values without a mark were called inactive. Calls of active or inactive are those of the source. How the source made its calls: active means growth percent below 10; inactive means the rest.

Tests used:
Experiment in all cases: NCI-60 one-dose screen, 48 h (100 = growth as untreated, 0 = no growth, -100 = all killed)
Conditions in all cases: 10 µM unless noted
EKVX NSCLC = system: EKVX NSCLC
SN12C renal = system: SN12C renal
UO-31 renal = system: UO-31 renal
ACHN renal = system: ACHN renal
CAKI-1 renal = system: CAKI-1 renal
A498 renal = system: A498 renal
CCRF-CEM leukemia = system: CCRF-CEM leukemia
MOLT-4 leukemia = system: MOLT-4 leukemia
SR leukemia = system: SR leukemia
RPMI-8226 leukemia = system: RPMI-8226 leukemia
OVCAR-8 ovarian = system: OVCAR-8 ovarian
OVCAR-5 ovarian = system: OVCAR-5 ovarian
OVCAR-4 ovarian = system: OVCAR-4 ovarian
SK-OV-3 ovarian = system: SK-OV-3 ovarian
IGROV1 ovarian = system: IGROV1 ovarian
OVCAR-3 ovarian = system: OVCAR-3 ovarian
HS 578T breast = system: HS 578T breast
NCI/ADR-RES ovarian = system: NCI/ADR-RES ovarian
T-47D breast = system: T-47D breast

Row | SMILES | growth (EKVX NSCLC) | growth (SN12C renal) [%] | growth (UO-31 renal) | growth (ACHN renal) | growth (CAKI-1 renal) | growth (A498 renal) | growth (CCRF-CEM leukemia) | growth (MOLT-4 leukemia) | growth (SR leukemia) | growth (RPMI-8226 leukemia) | growth (OVCAR-8 ovarian) [%] | growth (OVCAR-5 ovarian) [%] | growth (OVCAR-4 ovarian) | growth (SK-OV-3 ovarian) | growth (IGROV1 ovarian) | growth (OVCAR-3 ovarian) | growth (HS 578T breast) | growth (NCI/ADR-RES ovarian) | growth (T-47D breast)
1 | NC(=O)c1cc(-c2ccc3ncnc(N4CCc5cc(F)c(Cl)cc54)c3c2)cnc1N | 13.6% | 23.4 | 22.3% | 23.1% | 19.9% | -68.3% (active) | 21% | -11.8% (active) | 18.5% | -8.02% (active) | 32.8 | 36.5 | 10.4% | 35.9% | -41.2% (active) | 1.86% (active) | -7.69% (active) | 60.2% | 0.0054% (active)
2 | Cc1cccc2sc(/N=C(\N)C(Br)Br)nc12 | 19.9% | 18.2 | 30.6% | -13.5% (active) | 3.85% (active) | 38.7% | 1.81% (active) | 2.63% (active) | -23.6% (active) | 2.19% (active) | 32.7 | 41.2 | 64.7% | 87.5% | -65.7% (active) | 29.2% | 37.2% | 17.6% | 41.4%
3 | N#Cc1c(-c2ccc(F)cc2)nc2c(C#N)c(Nc3ccccc3)nn2c1N | 92.8% | 97.7 | 90.7% | 105% | 90.7% | 66.3% | 96.1% | 102% | 93.3% | 104% | 101 | 98.9 | 103% | 117% | 107% | 106% | 99.6% | 103% | 88.3%
4 | Nc1ncc(-c2ccc3ncnc(N4CCc5cc(F)c(Cl)cc54)c3c2)cc1CO | -15.8% (active) | 14.7 | 6.11% (active) | 5.95% (active) | 2.97% (active) | -64% (active) | 6.14% (active) | -14.6% (active) | -6.6% (active) | -25.4% (active) | 12.5 | 19.9 | 8.51% (active) | -18.4% (active) | -54.7% (active) | -19.8% (active) | -18% (active) | 9.17% (active) | 0.798% (active)
5 | COc1cc2nc(-c3ccc(C(F)(F)F)cc3)cc(OCCCNCC3CCCO3)c2cc1OC (configuration not stated) | 61.5% | 46.2 | 35.9% | 31.9% | 8.44% (active) | 17.9% | 28.6% | 14.3% | 8.68% (active) | -13.1% (active) | 35.6 | 40.6 | 62.4% | 86.2% | 28.5% | 65.4% | 55.6% | 41.4% | 38%
6 | O=C1Nc2cc(Cl)ccc2/C1=C\c1ccc(OCc2ccc([N+](=O)[O-])cc2)cc1 | 82.5% | 79.5 | 50.7% | 43% | 64.6% | 81% | 5.4% (active) | 97.4% | 87.5% | 55.6% | 78.8 | 93.3 | 43.6% | 98% | 64.5% | 87.8% | 60.9% | 73.3% | 51.9%
7 | CS(=O)(=O)c1ccc(-c2nc3ccccn3c2-c2nc3ccc([N+](=O)[O-])cc3[nH]2)cc1 | 91% | 94.8 | 77.7% | 88.6% | 86.2% | 87.5% | 101% | 90.3% | 95.2% | 95.1% | 94.5 | 97.8 | 93.2% | 107% | 81% | 110% | 99.7% | 92.2% | 91.2%
8 | Clc1ccc2c(NCCCN3CCOCC3)c3oc4ccc(Cl)cc4c3nc2c1 | 65.3% | 40 | 32.2% | 12.1% | 21.6% | 49.7% | 48.9% | 15.4% | 1.24% (active) | 67.8% | 35.6 | 47.4 | 87.4% | 89.3% | 42.9% | 104% | 84% | 42.5% | 91.4%
